In PubChem BioAssay (NCATS):
Inconclusive results are not listed. Where a call stands in place of a potency, no number is given. Activity calls are given as the source filed them. Calls come from the whole dose curve; as a rule, active = well fitted inhibition curve with a large enough effect; inconclusive = small, poorly fitted or top-dose-only effect; inactive = no such curve, though single readings can be large or run the other way.

Assays:
[1] = system: Zika virus NS2B-NS3 protease (unlinked complex); experiment: Primary screen GU Rhodamine qHTS for Zika virus inhibitors: Unlinked NS2B-NS3 protease assay (AID 1347159); note: nearly all actives have a fitted effect of over 60% in size
In short: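 Buffer 10 mM Tris-HCl pH 8.0, 0.01% Tween 20. Unlinked protease 25 nM; compound preincubation 15 min, RT, protected from light. Substrate Rhod110, 1.5 microM; ~15% conversion in 15 min.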

[2] = system: Zika virus NS2B-NS3 protease (linked construct); experiment: Primary screen NINDS Rhodamine qHTS for Zika virus inhibitors (AID 1347160); note: nearly all actives have a fitted effect of over 55% in size
In short: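 Aprotinin served as in-plate control. Conditions: 25 nM linked NS2B-NS3, pH 8.0 Tris buffer, titrated compounds, 15 min preincubation and 15 min reaction with 1.5 microM Rhod110 substrate at room temperature.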

Row | SMILES | Potency [1] | Potency [2]
1 | CCC(C)C1NC(=O)C(Cc2ccccc2)NC(=O)C(CCCCCC(=O)C(O)CO)NC(=O)C2CCCCN2C1=O (configuration not stated) | inactive | inactive
2 | CCN1CCC[C@@H]1CNC(=O)c1ccc2c(c1)NC(=O)c1cccc(C)c1S2 | inactive | inactive
3 | O=C(NCCCN1CCC2(CC1)OCc1ccccc12)[C@H]1CCCN1Cc1ccccc1 | inactive | inactive
4 | CN1CC2CN(c3ccc4oc5ccccc5c(=O)c4c3)CC2C1 (configuration not stated) | inactive | inactive
5 | Cc1cc(CS(=O)(=O)c2ccccc2)cc(OCc2ccc(CN3CCCC3CO)cc2)c1 (configuration not stated) | inactive | inactive
6 | Nc1nc(OCc2cc(Br)cs2)c2[nH]cnc2n1 | inactive | inactive
7 | CCCC(CCC)C(=O)Nc1ccn([C@@H]2O[C@H](CO)[C@@H](O)C2(F)F)c(=O)n1 | inactive | inactive
8 | C=C(C)C(=O)OC1CC(CO)CCC/C(CO)=C/C2OC(=O)C(=C)C21 (configuration not stated) | inactive | inactive
9 | CO[C@@H]1CC(OC2CCC3(C)C(CCC45CCC(C6=CC(=O)OC6)C(C)(CCC43)C5=O)C2)O[C@H](C)[C@@H]1O[C@@H]1O[C@H](CO[C@@H]2O[C@H](CO)[C@@H](O)[C@H](O)[C@H]2O)[C@@H](O)[C@H](O)[C@H]1O (some centres not stated) | inactive | inactive
10 | O=S1(=O)CCN(Cc2cc(NCC3CCOCC3)c3[nH]c(-c4ccccc4)cc3c2)CC1 | inactive | inactive
11 | CCOc1cc(C(C)(C)C)ccc1C1=N[C@@](C)(c2ccc(Cl)cc2)[C@@](C)(c2ccc(Cl)cc2)N1C(=O)N1CCN(CC(=O)N2CCOCC2)CC1 | inactive | inactive
